Results filed as inconclusive are left out. Calls of active or inactive are those of the source. The call rests on the fitted dose curve; in most records, active means well fitted inhibition curve with a large enough effect; inconclusive means small, poorly fitted or top-dose-only effect; inactive means no such curve, though single readings can be large or run the other way. Where a SMILES comes first, the peptide text is derived from it.
Experiment: P-glycoprotein substrates identified in KB-3-1 adenocarcinoma cell line, qHTS therapeutic library screen (AID 1346986); further: nearly all actives have a fitted effect of over 60% in size;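 further: potency is for cytotoxicity meaning loss of cell viability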
Conditions: KB-3-1 parental cells viability, CellTiter-Glo, 72 h; series mostly up to 44.5 µM; activity change, negative = cytotoxicity: at the top concentration
In short: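 Resistance attributable to P-gp was assessed by comparing AC50 in KB-8-5-11 with parental KB-3-1 and by tariquidar reversal. Cells were exposed 72 h and viability read by CellTiter-Glo.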
Potency means the concentration at half of the fitted maximal effect.

Compound | outcome | Potency
CC1=CCC2C(C)(CO)CCCC2(C)C1CC12OC1C(O)C(CO)=CC2O (stereo not given) | inactive | 
CC(=O)O[C@H]1CC[C@@]2(CI)C(=CC[C@@H]3[C@@H]2CC[C@]2(C)[C@@H]([C@H](C)CCCC(C)C)CC[C@@H]32)C1 | inactive [at 9.29 µM] | 
C=C/C=C/[C@@H]1OC[C@H](/C=C/C=C/C)[C@H]1O | inactive [at 93.4 µM] | 
C[C@@H](O)[C@H](N)C(=O)N1CCC[C@H]1C(=O)N1CCC[C@H]1C(=O)N[C@H](C(N)=O)[C@@H](C)O (H-TPPT-NH2) | inactive [at 9.29 µM] | 
CC[C@H](/C=C/[C@@H](C)[C@H]1CC[C@H]2[C@@H]3CC=C4C[C@@H](O)CC[C@]4(C)[C@H]3CC[C@]12C)C(C)C | inactive [at 5.11 µM] | 
CC1OC(OC2C(CO)OC(OCC3OC(OC(=O)C45CCC(C)(C)CC4C4=CCC6C7(C)CCC(OC8OC(C(=O)O)C(O)C(OC9OC(CO)C(O)C(O)C9O)C8O)C(C)(C)C7CCC6(C)C4(C)CC5)C(O)C(O)C3O)C(O)C2O)C(O)C(O)C1O (stereo not given) | inactive [at 9.29 µM] | 
CC(=O)O[C@@]1(C)C[C@@H](O)[C@]2(O)C=CO[C@@H](O[C@@H]3O[C@H](CO)[C@@H](O)[C@H](O)[C@H]3O)[C@@H]21 | inactive [at 17.4 µM] | 
CC(C)=CCc1ccc(Oc2c(O)cc(C)cc2CO)c(C(=O)O)c1O | inactive | 
CC(/C=C/C1(O)C2(C)COC1(C)CC(=O)C2)O[C@@H]1O[C@H](CO)[C@@H](O)[C@H](O)[C@H]1O (stereo not given in full) | inactive [at 17.4 µM] | 
Nc1ccn([C@@H]2C(F)=C(CO)[C@@H](O)[C@H]2O)c(=O)n1 |  | 3.66 µM (active)
